Screen size: about 310,000 compounds; about 17,000 (5.5%) were called active. Roughly 11% stayed inconclusive and do not appear here. Calls come from the whole dose curve; as a rule, active = well fitted inhibition curve with a large enough effect; inconclusive = small, poorly fitted or top-dose-only effect, or effect the other way; inactive = no such curve, though single readings can be large or run the other way. Only a selection was taken, and actives are over-represented in it overall.
Target: Nuclear receptor ROR-gamma (Mus musculus) (UniProt P51450)
Experiment: qHTS for inhibitors of ROR gamma transcriptional activity; note: nearly all actives have a fitted effect of over 60% in size
Conditions: Drosophila S2 Gal4-RORgamma UAS-luciferase reporter, 20 h; series mostly up to 53.6 µM; activity change, negative = inhibition: at the top concentration
How it was run: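 Schneider cells (Drosophila), stable Gal4 DBD–ROR gamma + UAS-luc; 1 hr cmpd preincubation; Cu2+ induction 700 uM final; 20 hr ambient; luminescence.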
% is set by controls: 0 for no effect and ±100 for the full control effect; potency is the fitted concentration of half-maximal effect.

Sequence of Nuclear receptor ROR-gamma (Mus musculus) (P51450 whole entry, looked up): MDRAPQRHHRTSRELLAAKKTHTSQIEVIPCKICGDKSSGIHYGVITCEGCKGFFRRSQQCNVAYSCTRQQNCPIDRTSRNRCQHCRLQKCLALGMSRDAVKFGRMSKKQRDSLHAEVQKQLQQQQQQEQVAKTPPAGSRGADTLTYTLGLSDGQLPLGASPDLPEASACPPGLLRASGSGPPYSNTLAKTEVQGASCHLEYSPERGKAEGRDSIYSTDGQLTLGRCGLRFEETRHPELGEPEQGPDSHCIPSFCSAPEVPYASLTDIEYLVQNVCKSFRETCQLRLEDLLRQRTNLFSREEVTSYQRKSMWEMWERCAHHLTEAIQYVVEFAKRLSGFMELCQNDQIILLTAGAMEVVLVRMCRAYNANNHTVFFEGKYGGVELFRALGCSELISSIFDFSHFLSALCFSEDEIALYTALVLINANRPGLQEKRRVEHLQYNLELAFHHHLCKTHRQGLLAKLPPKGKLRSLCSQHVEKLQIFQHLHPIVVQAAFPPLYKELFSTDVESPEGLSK

Structure (SMILES)	activity change, negative = inhibition	Potency
CCOC(=O)C1=C(c2ccccc2)NC(=O)NC1c1cc(OC)c(OC)cc1OC (centres undefined)	2.42% (inactive)	
Cc1ccc(C(=O)O/N=C(\N)c2ccccn2)cc1Cl	35.7% [at 1.91 µM] (inactive)	
O=C(O)COc1ccc(/C=N/O)cc1Br	-9.27% (inactive)	
O=C(CCCN1C(=O)/C(=C/c2ccccc2)SC1=S)Nc1ccc(O)cc1		3.98 µM (active)
COc1ccc(N2C(=O)C3CCCN3C2c2cccc(OC)c2)cc1 (centres undefined)	3.84% (inactive)	
CCN(C(=O)CSc1nnc(-c2ccncc2)o1)c1ccccc1	-0.118% (inactive)	
CC(=O)NCCC(=O)Nc1nc(-c2ccc3c(c2)OCCO3)cs1	9.31% (inactive)	
COc1cccc(N(CC(=O)NC2CCCC2)C(=O)CCCC(=O)Nc2ccccn2)c1	5.39% (inactive)	
CCCCSCCCNC(=O)C1CCC(CNS(=O)(=O)c2ccc(NC(C)=O)cc2)CC1 (centres undefined)	36.7% (inactive)	
COc1ccccc1NC(=O)CCSc1nnc(-c2ccc(O)cc2)o1		14.1 µM (active)
CN(CC(=O)Nc1ccccc1C(F)(F)F)C(=O)Cc1ccccc1F	-27.9% (inactive)	
COC(=O)[C@@H](Cc1ccccc1)NC(=O)NCCc1ccccc1	12.9% (inactive)	
COc1ccccc1N(CC(=O)N/N=C(\C)c1ccccc1O)S(=O)(=O)c1ccc(C)cc1		0.562 µM (active)
CCCc1ccc(OCC(=O)NNC(=S)NC(=O)c2ccco2)cc1		12.6 µM (active)
Cc1ccc(OS(=O)Nc2cccc3nccnc23)cc1 (centres undefined)		3.98 µM (active)
CCOc1cc(/C=C/c2nc3ccccc3c(=O)[nH]2)cc(Br)c1OC	28.2% (inactive)	
O=C(Nc1n[nH]c(C(F)(F)F)n1)c1cccs1	-2.77% (inactive)	
COc1ccc(C=Nc2cccc3ncccc23)cc1	-11% (inactive)	
CC1=C(C(N)=O)C(c2ccc(F)cc2)n2nc(CCCO)nc2N1 (centres undefined)	-6.31% (inactive)	
COCCn1c(N)c(NCc2ccccc2)c(=O)[nH]c1=O	-16% (inactive)	
CC1CN(C(=O)CCC(=O)NCc2cccnc2)c2ccccc2O1 (centres undefined)	-22.8% (inactive)	
COc1ccccc1C(=O)NC(=S)NC12CC3CC(CC(C3)C1)C2	-11% (inactive)	
Oc1ccc(N=Nc2nccs2)c(O)c1		7.08 µM (active)
O=c1[nH]c2ccc(S(=O)(=O)N3CCCC3)cc2[nH]1	3.62% (inactive)	
COc1cc2[nH]c(=S)n(Cc3ccc(C)o3)c(=O)c2cc1OC		5.01 µM (active)
COC(=O)c1sc(=S)n(-c2ccc(Cl)cc2)c1C	2.4% (inactive)	
COc1ccc2[nH]c(=S)cc(C)c2c1		7.08 µM (active)

Structure (SMILES)	activity change, negative = inhibition	Potency
Cc1ccccc1NC(=S)N(CCCN1CCOCC1)Cc1cccs1	-24.3% (inactive)	
Cc1cc(C)n(CCNS(=O)(=O)c2ccc(Cl)cc2)n1	12.2% (inactive)	
COc1ccc2ccccc2c1/C=N/NC(=O)c1cc(C)[nH]n1	-11.2% (inactive)	
Cc1cccc(C(=O)Nc2ccccc2N2CCN(c3ccc(F)cc3)CC2)c1	11.7% (inactive)	
CCOc1ccc(Nc2nc(Cc3nnc(SCC(=O)NC4CCCC4)n3C)cs2)cc1	-27% (inactive)	
O=C(NNC(=S)NCc1ccccc1)c1ccc(OC(F)F)cc1	-25.4% (inactive)	
C/C(=N\NC(=S)NCc1ccccc1)C1CCCCC1		0.224 µM (active)
C/C(=N/NC(=O)c1ccncc1)c1ccc2c(c1)OCO2	32.9% (inactive)	
Cn1cc(C(=O)c2ccc(Cl)cc2Cl)cc1C(=O)NN	1.5% (inactive)	
CCCCNC(=O)C(=O)c1ccccc1NC(C)=O		inactive
CC1=C/C(=N\S(=O)(=O)c2ccccc2)C(C(C)C)=CC1=O	-9.35% (inactive)	
S=C(c1ccc(-c2ccccc2)o1)N1CCCCC1		10 µM (active)
Cc1ccc(/C=C2\SC(=S)N(CCC(=O)Nc3ccc(O)cc3)C2=O)cc1	-15.4% (inactive)	
COCCN1CCN(C(=O)c2cc(COc3ccc(F)cc3Cl)on2)CC1	4.15% (inactive)	
O=C(NC(Cc1ccc(O)cc1)C(=O)O)/C(=C/c1ccccc1)NC(=O)c1ccccc1 (centres undefined)	-2.76% (inactive)	
COC(=O)/C=C\C(=O)Nc1cccc([N+](=O)[O-])c1		3.16 µM (active)
CCOc1ccc(CN2CCN(CCCc3ccccc3)C(CCO)C2)cc1 (centres undefined)	2.1% (inactive)	
COc1ccccc1CN(C)C(=O)c1cc2ccccc2o1	-5.26% (inactive)	
Cc1c(Cl)cccc1NC(=O)NCc1ccc(C)n1C	-21.2% (inactive)	
CC(CN1CCC(n2nccc2NC(=O)C2CCCC2)CC1)c1ccccc1 (centres undefined)	-26.1% (inactive)	
CCCCN1CCNC1=S		12.6 µM (active)
O=C(OCc1ccc(Br)cc1)c1cccc(-c2nnc(-c3ccccc3)o2)c1	-1.79% (inactive)	
COc1cc(OC)c(NS(=O)(=O)c2cn(C)cn2)cc1Cl	-31.2% (inactive)	
O=C(Nc1ccc(Cl)cc1)c1cccc(OC(=S)N2CCOCC2)c1	25.6% (inactive)	
CC1CCN(CCCn2c(SCC(=O)NC3CCCC3)nc3ccccc3c2=O)CC1	-15.6% (inactive)	
CCOc1ccc2nc(NC(=O)CSc3nc4c(c(=O)n(C)c(=O)n4C)n3CC)sc2c1	8.92% (inactive)	
CCCCOC(=O)c1ccc(N2C(=O)CC(N3CCN(C/C=C/c4ccccc4)CC3)C2=O)cc1 (centres undefined)	-0.54% (inactive)	

Source: PubChem BioAssay AID2551 (National Center for Advancing Translational Sciences (NCATS), 2010)
